Records with an inconclusive call do not appear. Activity calls are given as the source filed them. Rule for the calls, unless noted: active = hit-call score of the fitted dose curve at least 0.9, where 1 is the maximum; inactive = score below 0.9.

For experiment [1], the target named is Glucocorticoid receptor (Homo sapiens) (UniProt P04150). Kind of experiment: ATG_GR_TRANS: Attagene TRANS-FACTORIAL HepG2 Assay for human Glucocorticoid Receptor (GR) (AID 2282978; active = hit-call score of the fitted dose curve at least 0.9, where 1 is the maximum;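 note: activators score as hits since higher reporter transcript over DMSO is fitted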). As to conditions: HepG2 Attagene TRANS GR reporter, mRNA transcription. Summed up: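 Multiplexed TRANS reporter system, HepG2; 24 h exposure; RNA → oligo(dT) RT → reporter-specific PCR → 6-FAM primer extension → HpaI cut → CE fluorescence. Gain-of-signal vs DMSO.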
Chain of Glucocorticoid receptor (Homo sapiens) (P04150 whole entry, looked up): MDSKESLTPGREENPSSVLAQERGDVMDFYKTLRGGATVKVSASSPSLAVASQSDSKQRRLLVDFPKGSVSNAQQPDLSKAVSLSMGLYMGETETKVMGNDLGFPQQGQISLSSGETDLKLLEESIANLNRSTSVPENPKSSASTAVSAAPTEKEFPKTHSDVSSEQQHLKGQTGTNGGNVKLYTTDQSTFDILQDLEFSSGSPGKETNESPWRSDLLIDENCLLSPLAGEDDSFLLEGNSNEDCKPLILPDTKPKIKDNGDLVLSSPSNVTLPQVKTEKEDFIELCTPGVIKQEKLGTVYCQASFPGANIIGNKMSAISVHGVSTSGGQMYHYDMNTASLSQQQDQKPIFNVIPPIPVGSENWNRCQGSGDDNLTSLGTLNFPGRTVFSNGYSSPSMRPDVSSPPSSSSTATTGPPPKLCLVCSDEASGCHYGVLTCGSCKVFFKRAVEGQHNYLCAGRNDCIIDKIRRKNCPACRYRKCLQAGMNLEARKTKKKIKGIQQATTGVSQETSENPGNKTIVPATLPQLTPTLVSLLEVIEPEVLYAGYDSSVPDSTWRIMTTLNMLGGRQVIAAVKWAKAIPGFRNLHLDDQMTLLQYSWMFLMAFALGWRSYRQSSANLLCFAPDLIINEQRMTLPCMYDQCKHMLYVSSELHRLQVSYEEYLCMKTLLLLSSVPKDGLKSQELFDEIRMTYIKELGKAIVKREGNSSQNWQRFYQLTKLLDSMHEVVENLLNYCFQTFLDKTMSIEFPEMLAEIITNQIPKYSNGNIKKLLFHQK

Experiment [2] deals with Oxysterols receptor LXR-beta (Homo sapiens) (UniProt P55055). Kind of experiment: ATG_LXRb_TRANS: Attagene TRANS-FACTORIAL HepG2 Assay for human Liver X Receptor beta (LXRb) (AID 2282981; active = hit-call score of the fitted dose curve at least 0.9, where 1 is the maximum). The note with it: HepG2 Attagene TRANS GAL4-LXRb reporter, mRNA. Summed up:
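HepG2 cells transiently transfected with GAL4-UAS reporter units for chimeric NR-Gal4 proteins, dosed for 24 h. Reporter transcripts measured by RT-PCR and capillary electrophoresis; gain-of-signal fitting relative to DMSO.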

Experiment [3] has as its target Nuclear receptor subfamily 4 group A member 2 (Homo sapiens) (UniProt P43354). Kind of experiment: ATG_NURR1_TRANS: Attagene TRANS-FACTORIAL HepG2 Assay for human Nuclear Receptor Related Protein 1 (NURR1) (AID 2282985; active = hit-call score of the fitted dose curve at least 0.9, where 1 is the maximum). The note with it: HepG2 Attagene TRANS reporter, mRNA readout. Summed up: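 HepG2 cells transiently transfected with NURR1-Gal4 chimera and GAL4-UAS reporter units; after 24 hr compound exposure, reporter mRNA quantified by RT-PCR and capillary electrophoresis; gain of signal fitted against DMSO.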

For experiment [4], the target named is Transcriptional activator Myb (Homo sapiens) (UniProt P10242). Kind of experiment: ATG_Myb_CIS: Attagene CIS-FACTORIAL HepG2 Assay for human Myeloblastosis (Myb) Proto-Oncogene Transcription Factor (AID 2282986). As to conditions: HepG2 Attagene CIS-FACTORIAL Myb reporter transcription; actives raise or lower the signal. Summed up:
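Endogenous transcription factor activity at a Myb-responsive cis element is reported in human liver HepG2 cells after 24 h chemical treatment. Reporter mRNA is detected by RT-PCR and capillary electrophoresis fluorescence, with DMSO as baseline.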

The target of experiment [5] is Nuclear respiratory factor 1 (Homo sapiens) (UniProt Q16656). Kind of experiment: ATG_NRF1_CIS: Attagene CIS-FACTORIAL HepG2 Assay for human Nuclear Respiratory Factor 1 (NRF1) Orphan Gene (AID 2282987). As to conditions: HepG2 NRF1 cis-element reporter, Attagene multiplex; actives raise or lower the signal. Summed up:
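Human hepatoma HepG2 cells carrying transfected promoter-regulated reporter units were incubated with test chemicals for 24 h. Reporter transcripts were measured by RT-PCR plus capillary electrophoresis, and endpoints derived by bidirectional fitting with DMSO as baseline.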

The nature of experiment [6]: ATG_NFI_CIS: Attagene CIS-FACTORIAL HepG2 Assay for human Nuclear Factor I (NFI) (AID 2282989). As to conditions: HepG2 cis-regulatory reporter, NFI response element transcription; actives raise or lower the signal. Summed up: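 Transfected HepG2 liver cells, exposed 24 h, supplied total RNA for oligo(dT) reverse transcription and reporter-specific PCR. Labelled, HpaI-cut fragments were sized by capillary electrophoresis; DMSO set the baseline for bidirectional fitting.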

The target of experiment [7] is Myc proto-oncogene protein (Homo sapiens) (UniProt P01106). Description: ATG_Myc_CIS: Attagene CIS-FACTORIAL HepG2 Assay for human Myelocytomatosis (Myc) Proto-Oncogene Transcription Factor (AID 2282990). As to conditions: HepG2, Attagene cis-reporter transcription factor activity; actives raise or lower the signal. Summed up:
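Fluorescence intensity of reporter-specific cDNA fragments, separated by capillary electrophoresis, gives the signal. Transfected HepG2 cells carrying cis-promoter reporter constructs are incubated with compound for 24 h; DMSO serves as baseline.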

A short description of experiment [8]: ATG_NF_kB_CIS: Attagene CIS-FACTORIAL HepG2 Assay for human Nuclear Factor Kappa B (NF-kB) (AID 2282991). The note with it: HepG2 Attagene cis-factorial NF-kB reporter mRNA; actives raise or lower the signal. Summed up:
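Multiplexed cis-reporter assay in transiently transfected HepG2. 24 h treatment; RNA isolated, RT-PCR, labelled fragments resolved by CE. DMSO baseline.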

Experiment [9] can be described thus: ATG_NRF2_ARE_CIS: Attagene CIS-FACTORIAL HepG2 Assay for human Nuclear Factor Erythroid 2 Related Factor 2 (NFR2) response to Antioxidant Response Elements (ARE) (AID 2282992).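 For AC50: reporter mRNA level measured by RT-PCR and capillary electrophoresis fluorescence.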 The note with it: HepG2 Attagene ARE/NRF2 reporter, transcription factor activity; actives raise or lower the signal. Summed up:
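HepG2 cells transiently transfected with multiplexed cis-regulated reporter transcription units measure endogenous transcription factor activity. Reporter mRNA at 24 h is quantified by RT-PCR, fluorescent labelling and capillary electrophoresis, with bidirectional fitting relative to DMSO.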

Experiment [10] can be described thus: ATG_Oct_MLP_CIS: Attagene CIS-FACTORIAL HepG2 Assay for human Octamer-Binding Transcription Factor (Oct) (AID 2282993). As to conditions: HepG2 Attagene cis-factorial Oct reporter, mRNA; actives raise or lower the signal. Summed up: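 Using HepG2 cells bearing transfected cis-reporter constructs, mRNA induction was read after 24 h by fluorescent RT-PCR and capillary electrophoresis, with DMSO defining baseline for gain- or loss-of-signal fits.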

The target of experiment [11] is Cellular tumor antigen p53 (Homo sapiens) (UniProt P04637). Kind of experiment: ATG_p53_CIS: Attagene CIS-FACTORIAL HepG2 Assay for human p53 Transcription Factor (AID 2282994). As to conditions: HepG2 p53 cis-element reporter, Attagene mRNA; actives raise or lower the signal. Summed up:
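HepG2 cells transiently transfected with multiplexed cis-regulated reporter transcription units read endogenous TF activity. After 24 h compound exposure, reporter mRNA was quantified by RT-PCR, fluorescent labelling, HpaI digestion and capillary electrophoresis; bidirectional fits versus DMSO baseline.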

Experiment [12] in a line: BSK_3C_TissueFactor: BioMAP Diversity Plus: 3C Assay for Tissue Factor Biomarker Activity (AID 2282997). The note with it: BioMAP 3C HUVEC, tissue factor biomarker readout; actives raise or lower the signal. Summed up: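 Dosing of human umbilical vein endothelial cells preceded a 24 h incubation. Tissue Factor was then read by ELISA, with increases and decreases both scored relative to DMSO controls.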

Experiment [13] in a line: BSK_3C_uPAR: BioMAP Diversity Plus: 3C Assay for Urokinase-type plasminogen activator receptor (uPAR) Biomarker Activity (AID 2282998). The note with it: BioMAP 3C HUVEC, uPAR biomarker ELISA; actives raise or lower the signal. Summed up: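 In this endothelial cell-based assay, human umbilical vein primary cells were treated with chemicals and harvested at 24 h. uPAR was quantified using ELISA, with gains or losses fitted relative to DMSO controls.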
For orientation: ELISA stands for enzyme-linked immunosorbent assay.

A short description of experiment [14]: BSK_3C_VCAM1: BioMAP Diversity Plus: 3C Assay for Vascular cell adhesion molecule 1 (VCAM1) Biomarker Activity (AID 2282999). The note with it: BioMAP 3C HUVEC, VCAM1 ELISA, cytokine-stimulated; actives raise or lower the signal. Summed up: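 Human umbilical vein endothelial cells (3C system), biomarker read by ELISA 24 h after dosing; bidirectional fit against DMSO baseline. Cytotoxicity tracked by SRB total-protein staining in parallel cultures at biomarker time.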

The nature of experiment [15]: ATG_Hpa5_TRANS: Attagene TRANS-FACTORIAL HepG2 Assay for human GAL4-Hpa5 Hepatocyte Transcription Factor Basal Promoter (AID 2282975; active = hit-call score of the fitted dose curve at least 0.9, where 1 is the maximum;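 note: hits are increases in reporter mRNA over DMSO baseline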). The note with it: HepG2 Attagene GAL4-Hpa5 transcription reporter. Summed up: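 Basal-promoter GAL4 background control within the HepG2 trans-factorial panel of transiently transfected reporter units. Reporter mRNA is measured 24 h after dosing by RT-PCR and capillary electrophoresis, fitted for gain of signal versus DMSO.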

In experiment [16] the target is Oxysterols receptor LXR-alpha (Homo sapiens) (UniProt Q13133). Kind of experiment: ATG_LXRa_TRANS: Attagene TRANS-FACTORIAL HepG2 Assay for human Liver X Receptor alpha (LXRa) (AID 2282980; active = hit-call score of the fitted dose curve at least 0.9, where 1 is the maximum). As to conditions: HepG2 Attagene TRANS reporter, LXRa transactivation. Summed up:
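Chemical-induced reporter mRNA measured by RT-PCR with fluorescent labelling and capillary electrophoresis after 24 h dosing of transiently transfected HepG2 cells expressing exogenous NR-Gal4 chimeras; increases scored against DMSO baseline.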

Experiment [17] concerns the target Hepatocyte nuclear factor 4-alpha (Homo sapiens) (UniProt P41235). Kind of experiment: ATG_HNF4a_TRANS: Attagene TRANS-FACTORIAL HepG2 Assay for human Hepatocyte Nuclear Factor 4 alpha (HNF4a) (AID 2282982; active = hit-call score of the fitted dose curve at least 0.9, where 1 is the maximum). The note with it: HepG2 HNF4a transactivation reporter, mRNA readout. Summed up: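 HepG2 cells transiently transfected with HNF4a-Gal4 chimera and GAL4-UAS reporter units, dosed for 24 h. Reporter mRNA measured by RT-PCR, fluorescent primer extension and capillary electrophoresis; gain-of-signal fitted relative to DMSO.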

A short description of experiment [18]: ATG_GAL4_TRANS: Attagene TRANS-FACTORIAL HepG2 Assay for GAL4 (Internal Marker) (AID 2282976; active = hit-call score of the fitted dose curve at least 0.9, where 1 is the maximum). The note with it: HepG2 Attagene TRANS GAL4 internal marker reporter. Summed up:
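In transfected human HepG2 liver cells dosed 24 h, GAL4 reporter mRNA serves as a baseline marker. Detection by RT-PCR with fluorescent capillary electrophoresis, activity fitted upward relative to DMSO.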

Chain of Transcriptional activator Myb (Homo sapiens) (P10242 whole entry, looked up): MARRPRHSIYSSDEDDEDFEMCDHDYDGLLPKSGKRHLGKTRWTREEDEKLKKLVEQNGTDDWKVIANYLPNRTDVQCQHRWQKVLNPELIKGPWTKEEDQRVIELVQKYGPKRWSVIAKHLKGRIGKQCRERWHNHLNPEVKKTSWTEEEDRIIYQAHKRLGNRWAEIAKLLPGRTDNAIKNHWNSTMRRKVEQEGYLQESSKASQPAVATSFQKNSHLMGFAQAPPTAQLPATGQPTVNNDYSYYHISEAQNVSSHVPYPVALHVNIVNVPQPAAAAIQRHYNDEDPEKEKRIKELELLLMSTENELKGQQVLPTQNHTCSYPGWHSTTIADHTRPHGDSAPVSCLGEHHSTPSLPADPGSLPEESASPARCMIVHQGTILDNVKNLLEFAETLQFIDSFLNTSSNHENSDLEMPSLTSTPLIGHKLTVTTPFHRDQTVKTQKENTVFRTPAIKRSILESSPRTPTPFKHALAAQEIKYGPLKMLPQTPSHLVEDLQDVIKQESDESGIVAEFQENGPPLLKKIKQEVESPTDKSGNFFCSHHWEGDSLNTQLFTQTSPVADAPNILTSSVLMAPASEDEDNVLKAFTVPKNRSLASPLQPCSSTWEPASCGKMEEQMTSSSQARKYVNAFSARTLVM
Chain of Oxysterols receptor LXR-beta (Homo sapiens) (P55055 whole entry, looked up, the tested form may be a part): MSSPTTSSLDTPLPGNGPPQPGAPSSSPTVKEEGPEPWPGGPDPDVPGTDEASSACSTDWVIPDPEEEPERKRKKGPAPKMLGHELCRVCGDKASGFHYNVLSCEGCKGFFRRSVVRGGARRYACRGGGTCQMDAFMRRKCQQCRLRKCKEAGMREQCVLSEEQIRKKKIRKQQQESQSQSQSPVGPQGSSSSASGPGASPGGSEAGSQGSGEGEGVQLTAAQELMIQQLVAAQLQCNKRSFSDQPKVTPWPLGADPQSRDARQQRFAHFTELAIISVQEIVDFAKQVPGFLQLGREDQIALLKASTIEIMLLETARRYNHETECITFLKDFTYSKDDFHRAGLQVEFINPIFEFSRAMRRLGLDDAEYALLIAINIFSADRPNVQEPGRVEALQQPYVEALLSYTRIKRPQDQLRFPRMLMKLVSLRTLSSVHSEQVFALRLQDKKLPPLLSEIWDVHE
Chain of Nuclear respiratory factor 1 (Homo sapiens) (Q16656 whole entry, looked up): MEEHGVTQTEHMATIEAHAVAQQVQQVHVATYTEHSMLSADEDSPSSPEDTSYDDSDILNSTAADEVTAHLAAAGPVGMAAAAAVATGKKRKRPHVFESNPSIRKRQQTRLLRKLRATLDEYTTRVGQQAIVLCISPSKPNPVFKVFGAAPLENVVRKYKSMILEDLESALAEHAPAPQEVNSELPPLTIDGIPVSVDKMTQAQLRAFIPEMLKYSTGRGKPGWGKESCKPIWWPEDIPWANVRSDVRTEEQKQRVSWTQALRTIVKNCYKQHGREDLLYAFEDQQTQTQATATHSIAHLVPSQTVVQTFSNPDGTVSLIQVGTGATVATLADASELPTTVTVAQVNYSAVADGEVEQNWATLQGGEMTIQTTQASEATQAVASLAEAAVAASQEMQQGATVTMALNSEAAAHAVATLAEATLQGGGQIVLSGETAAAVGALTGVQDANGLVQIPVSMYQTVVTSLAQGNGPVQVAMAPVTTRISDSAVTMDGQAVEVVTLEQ
Chain of Myc proto-oncogene protein (Homo sapiens) (P01106 whole entry, looked up, the tested form may be a part): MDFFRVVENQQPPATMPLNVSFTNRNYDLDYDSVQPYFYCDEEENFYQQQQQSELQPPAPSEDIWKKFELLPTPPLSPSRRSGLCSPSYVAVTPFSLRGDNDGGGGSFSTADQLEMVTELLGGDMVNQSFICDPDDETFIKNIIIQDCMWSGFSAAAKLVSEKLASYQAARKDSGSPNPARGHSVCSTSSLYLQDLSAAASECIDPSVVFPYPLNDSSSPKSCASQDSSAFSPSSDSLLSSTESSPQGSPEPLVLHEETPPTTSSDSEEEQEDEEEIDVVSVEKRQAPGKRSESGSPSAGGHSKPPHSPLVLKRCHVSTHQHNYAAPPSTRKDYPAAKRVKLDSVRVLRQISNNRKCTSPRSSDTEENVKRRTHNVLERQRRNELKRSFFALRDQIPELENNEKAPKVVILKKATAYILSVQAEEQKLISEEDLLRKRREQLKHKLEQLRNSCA
Chain of Oxysterols receptor LXR-alpha (Homo sapiens) (Q13133 whole entry, looked up, the tested form may be a part): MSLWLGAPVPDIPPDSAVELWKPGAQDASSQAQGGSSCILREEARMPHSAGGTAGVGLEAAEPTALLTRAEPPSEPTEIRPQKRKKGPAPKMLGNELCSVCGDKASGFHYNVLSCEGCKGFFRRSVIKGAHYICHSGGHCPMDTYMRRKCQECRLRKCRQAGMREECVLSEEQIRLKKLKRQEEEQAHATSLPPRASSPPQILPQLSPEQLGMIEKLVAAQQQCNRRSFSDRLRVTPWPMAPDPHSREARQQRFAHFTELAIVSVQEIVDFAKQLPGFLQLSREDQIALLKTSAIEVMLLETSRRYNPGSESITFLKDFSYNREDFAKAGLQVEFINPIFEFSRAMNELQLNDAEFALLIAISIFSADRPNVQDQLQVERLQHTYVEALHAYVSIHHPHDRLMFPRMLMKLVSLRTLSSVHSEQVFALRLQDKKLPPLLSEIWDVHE
Chain of Cellular tumor antigen p53 (Homo sapiens) (P04637 whole entry, looked up): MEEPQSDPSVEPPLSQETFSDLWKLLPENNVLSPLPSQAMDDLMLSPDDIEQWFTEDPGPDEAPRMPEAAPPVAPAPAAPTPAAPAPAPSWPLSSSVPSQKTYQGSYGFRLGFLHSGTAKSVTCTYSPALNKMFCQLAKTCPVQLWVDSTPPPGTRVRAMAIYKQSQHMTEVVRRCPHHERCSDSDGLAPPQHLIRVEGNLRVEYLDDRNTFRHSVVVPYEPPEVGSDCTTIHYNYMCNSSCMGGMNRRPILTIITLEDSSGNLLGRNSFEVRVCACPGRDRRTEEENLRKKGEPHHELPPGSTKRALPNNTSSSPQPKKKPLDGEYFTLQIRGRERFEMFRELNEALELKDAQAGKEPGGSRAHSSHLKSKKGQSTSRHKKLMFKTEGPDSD
Chain of Nuclear receptor subfamily 4 group A member 2 (Homo sapiens) (P43354 whole entry, looked up, the tested form may be a part): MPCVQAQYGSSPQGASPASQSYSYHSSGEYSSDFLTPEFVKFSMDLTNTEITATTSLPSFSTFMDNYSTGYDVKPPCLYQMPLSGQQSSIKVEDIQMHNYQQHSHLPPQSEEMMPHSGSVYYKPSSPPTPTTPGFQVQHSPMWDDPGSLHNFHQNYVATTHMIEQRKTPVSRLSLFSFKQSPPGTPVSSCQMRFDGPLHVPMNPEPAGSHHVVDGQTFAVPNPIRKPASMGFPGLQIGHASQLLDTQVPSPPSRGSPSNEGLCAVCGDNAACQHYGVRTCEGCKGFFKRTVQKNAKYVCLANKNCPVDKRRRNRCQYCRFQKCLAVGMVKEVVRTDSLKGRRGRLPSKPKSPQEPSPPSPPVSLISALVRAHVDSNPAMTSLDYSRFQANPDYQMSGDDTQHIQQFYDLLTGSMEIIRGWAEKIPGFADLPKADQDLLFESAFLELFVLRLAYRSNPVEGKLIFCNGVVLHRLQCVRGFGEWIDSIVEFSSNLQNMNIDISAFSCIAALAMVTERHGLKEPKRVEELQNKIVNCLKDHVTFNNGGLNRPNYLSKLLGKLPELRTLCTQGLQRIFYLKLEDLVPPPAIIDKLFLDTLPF
Chain of Hepatocyte nuclear factor 4-alpha (Homo sapiens) (P41235 whole entry, looked up, the tested form may be a part): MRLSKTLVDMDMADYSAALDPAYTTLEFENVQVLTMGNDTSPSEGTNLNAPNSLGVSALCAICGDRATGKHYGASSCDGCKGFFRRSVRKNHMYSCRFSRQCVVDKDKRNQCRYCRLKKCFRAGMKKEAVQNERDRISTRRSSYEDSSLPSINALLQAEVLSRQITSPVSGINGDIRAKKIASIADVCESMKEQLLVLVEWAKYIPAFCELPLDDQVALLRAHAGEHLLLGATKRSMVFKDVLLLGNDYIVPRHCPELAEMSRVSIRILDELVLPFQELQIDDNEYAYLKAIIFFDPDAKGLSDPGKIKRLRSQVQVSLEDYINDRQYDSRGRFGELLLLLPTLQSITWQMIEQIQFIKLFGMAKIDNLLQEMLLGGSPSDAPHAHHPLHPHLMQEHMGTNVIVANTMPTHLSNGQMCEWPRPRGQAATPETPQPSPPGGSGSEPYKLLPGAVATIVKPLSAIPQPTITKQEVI

By AC50 is commonly meant the concentration giving half of the maximal activity seen. As for `COc1ccc(-c2ccccc2)cc1NNC(=O)OC(C)C`, the compound was called inactive in [1], in [2], in experiment [3], in experiment [4], in [5] and in experiment [6]. The outcome in [7], in [8], in experiment [11], in experiment [12], in [13] and in experiment [14] was inactive. For the same compound, the AC50 is 6.71 µM (active) in [9] and 0.882 µM (active) in experiment [10].
Turning to `CNC(=O)N(C)c1nnc(C(C)(C)C)s1`, the outcome in [15], in experiment [16], in experiment [2], in experiment [17], in experiment [3] and in experiment [4] was inactive. Also, the compound was classed as inactive in [5], in experiment [6], in experiment [7], in [8], in [10] and in [11]. In addition, the outcome in experiment [12], in experiment [13] and in [14] was inactive. Further, in experiment [9], the AC50 is 60.1 µM (active).
As for `Cn1c(-c2ccccc2)cc(-c2ccccc2)[n+]1C`, the compound was called inactive in experiment [16], in [2], in experiment [17], in experiment [4], in experiment [5] and in experiment [6]. Further, the call in experiment [7], in [9], in experiment [10], in [11], in experiment [12] and in experiment [14] was inactive. Also, the AC50 in [13] is 3.97 µM (active).
On to `CC1(C)CCC(=Cc2ccc(Cl)cc2)C1(O)Cn1cncn1` (configuration not stated), for which the outcome in experiment [18], in [1], in experiment [16], in experiment [2], in [3] and in experiment [4] was inactive. For the same compound, the compound was classed as inactive in experiment [5], in experiment [6], in experiment [7], in experiment [11], in experiment [12] and in [13]. The result in [14] was inactive. Besides, the AC50 is 3.91 µM (active) in experiment [9] and 13.3 µM (active) in experiment [10].
In the case of `Nc1cnn(-c2ccccc2)c(=O)c1Cl`, the call in experiment [15], in [16], in experiment [2], in experiment [4], in [5] and in experiment [6] was inactive. Further, the call in experiment [7], in [8], in experiment [9], in experiment [10], in experiment [11] and in [12] was inactive. In addition, the outcome in experiment [13] and in experiment [14] was inactive.
